The values below come from PubChem BioAssay (NCI).

Where “and” joins values, the source holds several entries; their conditions need not be identical. Equal values may be shown once. About 83,000 compounds went through this panel and 20% of them were active in at least one assay; those are over-represented in the sample as a whole.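 Plates (96-well) were seeded with cells, treated with compound at one concentration, and incubated for 48 hours before percent growth was determined.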 Calls of active or inactive are those of the source. How the source made its calls: active means growth percent below 10; inactive means the rest.

This assay deals with HL-60(TB) leukemia. Nature of the assay: NCI-60 one-dose screen, 48 h (100 = growth as untreated, 0 = no growth, -100 = all killed). To be noted: 10 µM unless noted.
For the molecule `O=c1oc2ccc(-c3ccc(F)cc3F)cc2c(=O)n1-c1ccc(Cl)c(C(F)(F)F)c1`, the growth was 1.69% (active).

Turning to `O=C(CSc1nc(-c2ccccc2)[nH]c1S(=O)(=O)c1ccccc1)NC1CC1`, the growth is 101% (inactive).

In the case of `O=C1c2ccccc2CN1c1ccccc1`, the growth is 75.1% (inactive).

As for `CC1(O)CC(c2nc(-c3ccc4ccc(-c5ccccc5)nc4c3)c3c(N)nccn23)C1` (centres undefined), the growth is 17.5% (inactive).

Consider `CN(C)CCOC(=O)C(C)(C)C`, for which the growth is 89.7% (inactive).

Consider `COc1ccc(C(=O)/C=C/c2c[n+](=O)c3ccc(F)cc3n2[O-])cc1`, for which the growth is 83.3% (inactive).

On to `CC(=O)C1CCC2C3CC=C4CC(SC(=N)N)CCC4(C)C3CCC12C` (centres undefined), for which the growth was -17.6% (active).

Regarding `O=C(N/N=C/c1ccccc1O)C(O)(c1ccccc1)c1ccccc1`, the growth was 35% (inactive).

Consider `Cc1nn(-c2ccccc2)c(Oc2ccc(Cl)cc2)c1/C=N\N=c1/sc2ccccc2n1C`, for which the growth was 78% (inactive).

Regarding `COC(=O)/C=C\C(=O)OC`, the growth was 90.5% (inactive).

For the molecule `COc1cc(C)c(C2C(C#N)=C(N)Oc3n[nH]c(-c4cccs4)c32)cc1C(C)C` (centres undefined), the growth is 66.2% (inactive).

Consider `OCCNc1nc(NCCO)nc(Nc2ccc(C3=NN(c4ccc(Cl)cc4)C(c4ccc(Cl)cc4)C3)cc2)n1` (centres undefined), for which the growth was 46.2% (inactive).

With `COc1ccc(CN2C(=O)/C(=C\C(=O)c3ccc(OCCN4CCCCC4)cc3)c3ccccc32)cc1`, the growth was 20% (inactive).

Turning to `Nc1ccn([C@@H]2O[C@H](COP(=O)(O)O[C@@H]3C[C@H](n4cc(F)c(=O)[nH]c4=O)O[C@@H]3COP(=O)(O)O[C@@H]3C[C@H](n4cc(F)c(=O)[nH]c4=O)O[C@@H]3COP(=O)(O)O[C@@H]3C[C@H](n4cc(F)c(=O)[nH]c4=O)O[C@@H]3COP(=O)(O)O[C@@H]3C[C@H](n4cc(F)c(=O)[nH]c4=O)O[C@@H]3COP(=O)(O)O[C@@H]3C[C@H](n4cc(F)c(=O)[nH]c4=O)O[C@@H]3COP(=O)(O)O[C@@H]3C[C@H](n4cc(F)c(=O)[nH]c4=O)O[C@@H]3COP(=O)(O)O[C@@H]3C[C@H](n4cc(F)c(=O)[nH]c4=O)O[C@@H]3COP(=O)(O)O[C@@H]3C[C@H](n4cc(F)c(=O)[nH]c4=O)O[C@@H]3COP(=O)(O)O[C@@H]3C[C@H](n4cc(F)c(=O)[nH]c4=O)O[C@@H]3COP(=O)(O)O[C@@H]3C[C@H](n4cc(F)c(=O)[nH]c4=O)O[C@@H]3COP(=O)(O)OCCOCCOCCOCCOCCOCCO)[C@H](O)C2O)c(=O)n1` (some centres undefined), the growth is 38.3% (inactive).

In the case of `O=C(Nc1ccc(I)cc1F)c1cc(Br)ccc1O`, the growth was -31.3% (active).

For `CN(C)CCCn1c(=O)c2cc([N+](=O)[O-])ccc2c2cnc3[nH]ccc3c21`, the growth is 90.4% (inactive).

For `c1ccc(-c2nc(N3CCNCC3)c3nc(-c4ccccc4)oc3n2)cc1`, the growth is -49.6% (active).

For `O=C(/C=C/c1c(Cl)nc2sccn12)c1nccs1`, the growth is 81.5% (inactive).

In the case of `Cc1ccc(Cc2cnc(NC(=O)c3cc(Br)cs3)s2)cc1`, the growth is 8.08% (active).

`Nc1ccc(-c2cc3c(Nc4ccc(OCc5cccc(F)c5)c(Cl)c4)ncnc3s2)cc1`: the growth is 48.3% (inactive).

Consider `O=C(NCc1cccc(C(F)(F)F)c1)[C@H](CCC(=O)N1CCN(C2CCCCC2)CC1)N1C(=O)[C@@H](N2C(=O)OC[C@@H]2c2ccccc2)[C@H]1/C(Cl)=C/c1ccccc1`, for which the growth was 5.62% (active).

Consider `COC(=O)[C@]12CC[C@@H](C(/C=C/c3cccnc3)=N/O)[C@@H]1[C@H]1CC[C@@H]3[C@@]4(C)CC(=C/c5cccnc5)/C(=N/O)C(C)(C)[C@@H]4CC[C@@]3(C)[C@]1(C)CC2`, for which the growth was 2.86% (active).

Take `Nc1ccccc1SC(CC(=O)c1ccccc1)c1c(Cl)cccc1Cl` (centres undefined): the growth was 54.8% (inactive).

Consider `COc1ccc(Cn2c(NCCN=C(N)N)nc(=O)n(Cc3ccc(F)cc3)c2=O)cc1`, for which the growth is 94.1% (inactive) and 96.9% (inactive).

Regarding `CCCCCCC(C)CC1=C(O)c2ccccc2C(=O)C1=O` (centres undefined), the growth was 37.5% (inactive).

For `COc1ccc(-c2cc(C(=O)N=Nc3c(O)[nH]c4ccccc34)no2)cc1`, the growth was 91.8% (inactive).

On to `FC(F)(F)c1cccc(-c2[nH]ncc2-c2nnnn2-c2ccccc2)c1`, for which the growth was 3.68% (active).

For the molecule `CCN1C(=O)/C(=c2\sc3n(c2=O)C2C(NN=3)N(CC)C(=S)N2CC)c2ccccc21` (centres undefined), the growth was 87.4% (inactive).

Take `COc1nc2c(cc1S(=O)(=O)c1ccccc1)CCc1c-2cnn1-c1cccc(Cl)c1`: the growth is 65.2% (inactive).
